The list is not random: actives were taken first. Their share in the collection is about 4.7%.
eIF4H FP inh – inhibitors of RNA binding by human eIF4H | AID 2012 | eIF4H fluorescence polarization binding assay | inhibition, % at 35 µM | Q15056 | 0.94% of 290,000 active;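 further: calls also rest on retests at 20 µM and on dose response follow-up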
ALR inh – inhibitors of human sulfhydryl oxidase ALR. P55789. 3.8% of 290,000 active. purified ALR, DTT oxidation, H2O2 HRP-luminol luminescence. inhibition, % (no concentration beside the values);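 active means mean replicate inhibition above about 79%, with every replicate also reaching it, limit read from the data; inconclusive means only one of the two criteria met; inactive means mean below limit and not every replicate reaching it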
MLLE-PAM2 inh – inhibitors of microRNA-mediated deadenylation, human PABP1 MLLE binding. GST-MLLE / FITC-PAM2 fluorescence polarization. inhibition, % at 20 µM. P11940. 0.36% of 360,000 active. AID 588489; in the data active means inhibition above about 35%, passing the limit was not always enough;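 further: plate controls were DMSO wells with GST-MLLE for no effect and wells lacking GST-MLLE protein for full effect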
SUMO HTRF inh – inhibitors of human SUMOylation (UBC9); P63279; HTRF SUMOylation assay, SAE1/SAE2 + UBC9, in vitro; inhibition, % at 35 µM; 0.36% of 290,000 active; AID 2006; in the data active means inhibition above about 50%, passing the limit was not always enough; inconclusive means no clear call, values can overlap the other calls
Target sequence (P63279 whole entry, looked up): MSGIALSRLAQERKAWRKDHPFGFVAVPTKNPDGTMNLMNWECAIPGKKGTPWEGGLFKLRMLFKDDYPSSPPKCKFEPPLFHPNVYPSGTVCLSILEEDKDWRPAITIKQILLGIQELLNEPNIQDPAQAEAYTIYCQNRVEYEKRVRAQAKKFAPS
PABP polyA inh – PABP-poly(A) binding inhibition | P11940 | PABP-poly(A) RNA binding, fluorescence polarization | inhibition, % at 35 µM | 1% of 290,000 active | AID 2014;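 further: calls also rest on retests at 20 µM and on dose response follow-up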
Efflux pump inh – blocks antifungal efflux pumps in multiplex yeast assay | S. cerevisiae Candida pump triplex, Nile Red efflux | inhibition, % at 10 µM | 0.44% of 330,000 active | AID 485275;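 active means plate passing quality check with inhibition over a set limit, or well fluorescence over plate mean plus 4 SD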;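 further: Nile Red retained in pooled yeast measured as flow cytometry median fluorescence; 0% = buffer negative control and 100% = Enniatin B positive control; higher means more Nile Red kept so more efflux inhibition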
The depositor's hits bear a star; u = inconclusive; x = no result shown; + = active, no number. Unless noted, how the calls were made is not given here.

SMILES	eIF4H FP inh	ALR inh	MLLE-PAM2 inh	SUMO HTRF inh	PABP polyA inh	Efflux pump inh
c1ccc(-c2csc(NC3=NCCCCC3)n2)cc1	2.5*	-9	-7	-3	64*	0
CS(=O)(=O)NCCSCc1ccccc1	-4	1	0	-23	-6	0
CCN(CC)c1ccc(NC(=O)CN2CCN(c3nc(C)cc(C)n3)CC2)cc1	-1	98*	-1	-6	-12	0
COc1ccc(N(CC(=O)NC2CCS(=O)(=O)C2)S(=O)(=O)c2cc(C)ccc2C)cc1 (configuration not stated)	x	7	8	x	x	0
COc1cc(/C=C/C(=O)Nc2ccncc2)cc(OC)c1OC	-3	85*	6	33	7	0
Cc1cccc(-n2c(O)c(C=Nc3ccccc3O)c3ccccc3c2=O)n1	-1	98*	-24	5	0	0
Cc1ccc(C(=O)NCC(=O)OCCCOC(=O)CNC(=O)c2ccc(C)c(C)c2)cc1C	x	x	-3	x	x	0
Cc1ccc(C)c(N2CCN(CCCNC(=O)CCC(=O)N3CCOc4ccc(Cl)cc43)CC2)c1	-3	17	x	-36	2	0
O=S(=O)([N-]c1nc2ccccc2nc1-[n+]1ccc(CCCc2ccccc2)cc1)c1cccs1	116*	-3	29	20	56*	0
COC(=O)/C=C/c1ccc(OC(=O)OC)c(OC(=O)OC)c1	2	98*	-3	10	-12	0
CCOC(=O)C1(C#N)Cc2ccccc2C1	x	x	3	x	x	x
CCNC(=S)N1CCN(Cc2ccc3c(c2)OCO3)CC1	-9	x	-106	-14	-8	0
COc1ccc(-c2cn[nH]c2N)c(OC)c1	-2	99*	-2	20	-4	0
Cc1cccc(Nc2nc(-c3cccs3)cs2)n1	-1	94*	5	-29	5	0
COc1ccc(C)cc1NC(=O)C(Sc1nnnn1C)c1ccccc1 (configuration not stated)	5	1	-2	12	-58	0
O=C(Cc1nnc(NC(=O)c2ccccc2)s1)N/N=C\c1ccc(O)c(O)c1	59*	63	-10	14	28	0
CCN(CC)CCCNC(=O)c1cc(-c2ccc(O)cc2)on1	-4	99*	-2	7	-4	0
O=C(CSc1nc2ccccc2c(=O)[nH]1)c1ccc(O)cc1O	-12	x	10	12	3	x
Oc1[nH]c2ccccc2c1C1=NCCCCC1	1	93*	-5	7	-12	0
CCCOc1ccc(N2C(=O)CC(NNC(=O)c3ccc(COc4ccccc4)o3)C2=O)cc1 (configuration not stated)	-9	-10	12	25	62*	0
COc1ccc2nc(-c3ccccc3)nc(SCC(=O)NCC3CCCO3)c2c1 (configuration not stated)	7	5	2	-10	0	0
CCOC(=O)N1CCN(C(=O)CCl)CC1	-1	-5	5	2	-3	0
COc1ccc(NC(=O)C2CCN(c3ncnc4c3nc3n4CCCCC3)CC2)cc1Cl	-8	0	-2	10	0	0
COc1ccc(NC(=O)CSc2nc3c(c(=O)n2C)SCC3)cc1OC	-6	99*	-5	-4	10	0
O=C(CSC1=NC2(CCCCCC2)N=C1c1ccccc1)Nc1ccc2c(c1)OCCO2	0	98*	-4	-22	-1	0
SMILES	eIF4H FP inh	ALR inh	MLLE-PAM2 inh	SUMO HTRF inh	PABP polyA inh	Efflux pump inh
CCc1ccccc1NC(=O)C1CCCN(c2ncnc3onc(-c4ccc(F)cc4)c23)C1 (configuration not stated)	4	-5	2	8	9	0
Oc1cccc2cnccc12	3	99*	-11	26	3	0
C=C(C)C(=O)Nc1cccc(C2=NOC3(C2)C[C@H](C(N)=O)N(C(=O)c2ccccc2)C3)c1 (some centres not stated)	91*	x	-4	21	62*	0
N#Cc1c(-c2cccnc2)cc(-c2ccccc2)nc1N	1	x	-9	30	-8	0
O=C(c1ccccn1)N1CCCC(N2CCN(c3cccc(C(F)(F)F)c3)CC2)C1 (configuration not stated)	-2	4	7	0	-3	0
CCN(Cc1nc2cc(Cl)ccc2c(=O)[nH]1)C(=O)CN1C(=O)NC2(CCCCC2C)C1=O (configuration not stated)	x	x	-22	x	x	x
COc1ccc(N2CCN(CCCNC(=O)CCC(=O)N3CCOc4ccc(Cl)cc43)CC2)cc1	-6	99*	-1	5	6	0
Cc1sc2nc(COC(=O)c3ccc(N4CCCC4)c([N+](=O)[O-])c3)[nH]c(=O)c2c1C	u	x	-84	16	1.7*	0
CC(/C=C1\SC(=S)N(CCCC(=O)Nc2ccc(C(=O)O)c(O)c2)C1=O)=C\c1ccccc1	15	97*	x	44	-9	0
O=c1c(O)c(-c2cc(O)c(O)c(O)c2)oc2cc(O)cc(O)c12	x	99*	13	x	x	0
Cc1cnc(C(=O)NCc2ccc(Cl)cc2Cl)cn1	+	-18	-12	-2	71*	0
Cc1ccc(S(=O)(=O)N(C)C)cc1NC(=O)C(C)OC(=O)C1CCC1 (configuration not stated)	x	x	25	x	x	0
C/C(=N\NC(=S)Nc1c(C)cccc1C)c1cc2ccccc2o1	-1	0	15	-8	-5	1
Cc1ccc(-c2nc3c(c(=O)[nH]c(=O)n3Cc3ccccc3)n2C)o1	88*	x	3	29	+	x
COc1ccc(NC2CCCN(C(=O)CSc3ccccc3)C2)cc1 (configuration not stated)	1	99*	0	9	5	0
Cc1cccc(C)c1NC(=O)CS(=O)CC(=O)NCCCc1ccccc1 (configuration not stated)	92*	-5	9	37	61*	0
Cc1ccccc1COc1cccn2c(N(C)C(=O)CCC3CCCC3)c(C)nc12	x	x	11	x	x	x
O=C(CC(=O)c1ccccc1)Nc1cccnc1Cl	-6	33	8	4	-2	0
N/C(Cc1nc2ccccc2s1)=N\O	12	3	-34	-4	-11	0
CCCC[C@@H]1C=C(C(=O)O)[C@H](c2ccc(Br)cc2)N1S(=O)(=O)c1ccc(C)cc1	x	x	-13	x	x	0
CCCN(CC(=O)Nc1cc(Cl)ccc1Cl)C(=O)c1ccccn1	x	-9	-4	x	x	0

Bioassay records from PubChem BioAssay.
